Laboratory results taken from PubChem BioAssay AID1851 (National Center for Advancing Translational Sciences (NCATS), 2009).
Hit rate of the full screen: of about 16,000 compounds, about 5,700 (36%) were called active. Not shown: some 24% with an inconclusive outcome. Calls come from the whole dose curve; as a rule, active = well fitted curve in the direction sought with a large enough effect; inconclusive = small, poorly fitted or top-dose-only effect, or effect the other way; inactive = no such curve, though single readings can be large or run the other way. Some of the results follow.

Each compound was assayed against Cytochrome P450 1A2 (Homo sapiens) (UniProt P05177) (assay: Cytochrome panel assay with activity outcomes). Details: recombinant CYP, pro-luciferin dealkylation, luminescence, p450-cyp1a2; series mostly up to 57.1 µM.
% is set by controls: 0 for no effect and ±100 for the full control effect.

Sequence of Cytochrome P450 1A2 (Homo sapiens) (P05177 whole entry, looked up): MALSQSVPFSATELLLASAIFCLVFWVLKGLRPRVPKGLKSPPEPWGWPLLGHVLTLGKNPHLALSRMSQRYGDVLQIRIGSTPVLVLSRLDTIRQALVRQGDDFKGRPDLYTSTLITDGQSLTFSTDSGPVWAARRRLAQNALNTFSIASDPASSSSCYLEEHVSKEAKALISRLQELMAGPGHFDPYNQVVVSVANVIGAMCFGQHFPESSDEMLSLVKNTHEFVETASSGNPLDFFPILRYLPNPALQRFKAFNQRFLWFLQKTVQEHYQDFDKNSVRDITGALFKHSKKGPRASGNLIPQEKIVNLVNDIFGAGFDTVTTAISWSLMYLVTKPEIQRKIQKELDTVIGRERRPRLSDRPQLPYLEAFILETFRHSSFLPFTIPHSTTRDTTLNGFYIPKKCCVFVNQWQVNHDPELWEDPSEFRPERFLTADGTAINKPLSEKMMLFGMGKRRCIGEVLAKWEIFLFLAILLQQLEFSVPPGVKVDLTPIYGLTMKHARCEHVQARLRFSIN

| Compound | activity, negative = inhibition | AC50 |
| --- | --- | --- |
| O=S(=O)(c1ccc(F)cc1)N1CCCC(CO)C1 (stereo unspecified) |  | inactive |
| CCCCCCCCCCCCCCC[C@H](O)[C@H](N)CO |  | inactive |
| Cc1ccccc1NC(=O)c1cnc(Nc2nc3ccccc3s2)nc1C |  | inactive |
| Cc1ccc(NS(=O)(=O)c2cc(C(=O)NCc3ccccn3)ccc2Cl)cc1 |  | 5.01 µM (active) |
| COc1cccc(-c2nccc(-n3ccnc3)n2)c1 |  | 0.0316 µM (active) |
| COc1ccc2c(c1)Cc1cc(N=[N+]([O-])c3ccc4c(c3)Cc3cc(OC)ccc3-4)ccc1-2 |  | 1.58 µM (active) |
| CC(C)c1cccc2c([Si](C)(C)C)c3c(nc12)-c1cccc(=O)n1C3 |  | 15.8 µM (active) |
| c1ncc(-c2ccoc2)c(NC2CC2)n1 |  | 15.8 µM (active) |
| CCNc1ncc2nc(CCc3ccccc3)c(=O)n(C)c2n1 |  | 2.51 µM (active) |
| Cc1nc2c(C(=O)NCc3ccc4c(c3)OCO4)c[nH]n2c(=O)c1Cc1ccccc1F |  | 12.6 µM (active) |
| COc1ccc(C(=O)OC(C)CN2CCN(C)CC2)cc1OC (stereo unspecified) |  | inactive |
| COCC(C)NCc1cccc([N+](=O)[O-])c1 (stereo unspecified) |  | inactive |
| O=C(N/N=C1/C[C@@H](O)[C@@H](O)[C@@H]2[C@H]3C(=O)N(c4ccc(F)cc4F)C(=O)[C@@H]3CC[C@@H]12)OCc1ccccc1 | -2.1% [at 11.4 µM] (inactive) |  |
| O=C1C2C3C=CC(C3)C2C(=O)N1c1ncn[nH]1 (stereo unspecified) |  | inactive |
| CCC(C)NC(=O)C1CCCN(C(=O)NC2CCCCC2)C1 (stereo unspecified) |  | inactive |
| COc1cccc(-c2cc(C(F)(F)F)nc(N3CCCCC3)n2)c1 |  | 1 µM (active) |
| CN(CC(=O)Nc1ccc(F)c(F)c1)S(=O)(=O)c1cccc2nsnc12 |  | 15.8 µM (active) |
| O=C(c1cnccn1)N1CCC2(CC1)CN(c1ccncc1)C2 |  | inactive |
| O=S(=O)(c1ccccc1)c1cnn2c(C(F)(F)F)cc(-c3ccccc3)nc12 |  | inactive |
| C=CC[C@@H]1C=C[C@H](Oc2ccc(C)cc2)[C@H](COC(=O)NCc2cccc3ccccc23)O1 | -8.02% [at 11.4 µM] (inactive) |  |
| Cc1ccc(OCC(=O)Nc2ccc(S(=O)(=O)Nc3onc(C)c3C)cc2)cc1 |  | inactive |
| Cc1nc2cnc(N(C)C)nc2n(CCC#N)c1=O |  | 10 µM (active) |
| CCOc1cc(/C=N/NC(=O)CN2CCCCC2)ccc1OCc1ccccc1 |  | inactive |

| Compound | activity, negative = inhibition | AC50 |
| --- | --- | --- |
| CCCCNC(=O)Cc1coc2ccc3ccccc3c12 |  | 4.47 µM (active) |
| O=C(Nc1cccnc1)C1COc2ccccc2O1 (stereo unspecified) |  | 11.2 µM (active) |
| O=C(Nc1cccc(C(F)(F)F)c1)N(Cc1ccc(Cl)cc1)CC(O)C(F)(F)F (stereo unspecified) |  | 12.6 µM (active) |
| CCOC(=S)NC(=O)c1sc2ccccc2c1Cl |  | 1.58 µM (active) |
| Oc1cc(CN2COc3ccccc32)c(O)cc1CNC1CCCCC1 | -14.2% [at 11.4 µM] (inactive) |  |
| S=C1SCN(C2CCCCCCCCCCC2)CN1C1CCCCCCCCCCC1 | -14.7% [at 2.29 µM] (inactive) |  |
| CN1CCN(c2ncc3nc(-c4cccs4)c(=O)n(-c4ccccc4)c3n2)CC1 |  | 3.16 µM (active) |
| CCC[C@@H]1C[C@@]1(CCC)C(NS(=O)(=O)c1cccc2cccnc12)c1ccc(Cl)cc1 (stereo partly specified) |  | inactive |
| CCc1ccc(OCC(=O)NNC(=O)CSc2ncnc3sc(C)c(C)c23)cc1 |  | inactive |
| Cc1ccc(S(=O)(=O)N2CCN(Cc3ccccc3C(F)(F)F)CC2)cc1 |  | inactive |
| Cc1cccc(C(=O)c2ccccc2C(=O)O)c1O |  | inactive |
| CC(C)c1ccc2c(c1)C(c1ccc(N3CCOCC3)cc1)=NNC(c1cccs1)=N2 |  | 3.16 µM (active) |
| CCN(CC)C(=O)CSc1nc(O)cc(=O)n1CC |  | inactive |
| c1ccc2c[n+](Cc3ccnc4ccccc34)ccc2c1 | -21.8% [at 2.29 µM] (inactive) |  |
| CCn1c(CC(=O)Nc2ccc(C)cc2)nnc1SCC(=O)Nc1nc(C)cs1 |  | inactive |
| CCOC(=O)CNC(=O)c1cccnc1 |  | inactive |
| O=C1CC(c2cccs2)c2cc3c(cc2N1)OCO3 (stereo unspecified) |  | 0.631 µM (active) |
| N#Cc1ccc(-c2ccc(F)cc2)nc1Oc1ccc(Cl)c(Cl)c1 |  | 1 µM (active) |
| C[C@@H](C(=O)O)c1ccc(C(=O)c2cccs2)cc1 | -10.6% [at 25.6 µM] (inactive) |  |
| COc1ccc(CC(=S)N2CCOCC2)cc1OC |  | inactive |
| O=C(O)Cc1c[nH]c2ccc(O)cc12 |  | inactive |
| C=CCNC(=O)c1onc(CSc2ccc(F)cc2)c1C(=O)O |  | inactive |
| Cc1ccccc1CSc1nsc(N)n1 |  | 14.1 µM (active) |

| Compound | activity, negative = inhibition | AC50 |
| --- | --- | --- |
| CN(Cc1ccccc1)c1nc(-c2ccc([N+](=O)[O-])cc2)nc2ccccc12 |  | 1.58 µM (active) |
| CC1CCCC(NC(=O)C2CCN(S(=O)(=O)N3CCC4(CC3)OCCO4)CC2)C1C (stereo unspecified) |  | inactive |
| CC(=O)N1CCC2(CCCN(c3ccccn3)C2)CC1 |  | inactive |
| CO[C@@H]1COC(=O)CC=C[C@@H](C)[C@@H]2C=C[C@H](O)[C@@H](COC(=O)C/C=C\[C@H]1C)O2 | -1.42% [at 11.4 µM] (inactive) |  |
| CC1CCC(C(=O)NC(C(=O)N2CCC(N3CCCCC3)CC2)C(C)C)CC1 (stereo unspecified) |  | inactive |
| COc1ccc(Oc2ncc3nc(-c4cccs4)c(=O)n(-c4ccccc4)c3n2)cc1 |  | 3.16 µM (active) |
| Cc1ccc(NC(=O)C2(NC(=O)c3cccc(N4C(=O)CSC4c4ccccc4)c3)CCCCC2)cc1 (stereo unspecified) |  | inactive |
| COc1cc(/C=C(\C#N)c2nc3c(s2)CC(C)CC3)ccc1O (stereo unspecified) |  | 1.12 µM (active) |
| CN1CCc2c(c3c(n2C)CCN(C)[C@H]3c2ccccc2F)[C@@H]1c1ccccc1F |  | inactive |
| COC(=O)c1cc(OC)c(OC)cc1NC(=O)CSc1ccc(C)cc1 |  | 1.78 µM (active) |
| CO[C@H]1COC(=O)C/C=C\[C@H](C)[C@@H](NS(=O)(=O)c2ccc(C)cc2)COC(=O)CCC[C@@H]1C | 1.16% [at 11.4 µM] (inactive) |  |
| CN1CCN(c2ncnc3ccc(-c4cccc(C#N)c4)cc23)CC1 |  | 1.26 µM (active) |
| Cc1cnn(-c2cc(N/N=C/c3ccccc3F)ncn2)c1 |  | 0.562 µM (active) |
| CCN(CC)C(=O)Cn1cc(/C=C(\C#N)C(=O)N2CCN(c3ccccc3)CC2)c2ccccc21 |  | inactive |
| Cc1cc(C(=O)Nc2c(C)n(C)n(-c3ccccc3)c2=O)c2ccccc2n1 |  | inactive |
| CC1(C)OC(=O)NC1=O |  | inactive |
| COCCn1c(=O)cnc2cnc(Oc3ccc(OC)cc3)nc21 |  | 5.01 µM (active) |
| CCc1ccccc1NC(=S)NCc1ccc2c(c1)OCO2 |  | 5.62 µM (active) |
| CN(C)C(=O)c1ccc(-c2cncnc2-n2ccnc2)cc1 |  | 20 µM (active) |
| Cc1ccc(OC(=O)c2cccc(C(=O)Oc3ccc(C)cn3)n2)nc1 |  | inactive |
| CCNc1ncc2nc(-c3cccs3)c(=O)n(C)c2n1 |  | 1.58 µM (active) |
| O=C(CN1C(=O)c2ccccc2C1=O)NC1(C(=O)O)CCCC1 | -2.12% [at 2.29 µM] (inactive) |  |
| CO[C@@H]1COC(=O)CC=C[C@@H](C)[C@@H]2C=C[C@H](O)[C@@H](COC(=O)[C@H](C)NC(=O)CC=C[C@H]1C)O2 | -7.89% [at 11.4 µM] (inactive) |  |

| Compound | activity, negative = inhibition | AC50 |
| --- | --- | --- |
| CNC(C)c1cc(OC)ccc1OC (stereo unspecified) |  | inactive |
| COc1ccc(OC)c2c(=S)c3ccccc3[nH]c12 |  | 0.0631 µM (active) |
| CC(C)CC(=O)N[C@H](C(=O)N[C@H](C(=O)N[C@@H](CC(C)C)[C@H](O)CC(=O)N[C@@H](C)C(=O)N[C@@H](CC(C)C)[C@H](O)CC(=O)O)C(C)C)C(C)C | 1.07% [at 25.6 µM] (inactive) |  |
| CN(C)S(=O)(=O)c1nc(Cl)c2[nH]cnc2n1 | 2.44% [at 11.4 µM] (inactive) |  |
| CCOc1ccc(CNC(=O)C2CC(=O)N(C3CCCC3)C2)cc1OC (stereo unspecified) |  | inactive |
| COc1ncc2nc(-c3ccc(Cl)cc3)c(=O)n(-c3ccccc3)c2n1 |  | 1.58 µM (active) |
| COCCn1c(=O)c(-c2cc(F)cc(F)c2)nc2cnc(Oc3cccc(Cl)c3)nc21 |  | 5.01 µM (active) |
| Cc1c(NC(=O)C(C)N2C(=O)c3ccccc3C2=O)c(=O)n(-c2ccccc2)n1C (stereo unspecified) |  | inactive |
| Cc1c(C(=O)NC2CCCc3ccccc32)oc2ccc(S(=O)(=O)N3CCOCC3)cc12 (stereo unspecified) |  | inactive |
| CS(=O)(=O)Nc1cccc(-c2cncnc2Nc2ccc(F)cc2)c1 |  | 5.01 µM (active) |
| CCn1cnc2sc(C(=O)N3CCN(c4ccc(OC)cc4)CC3)c(C)c2c1=O |  | inactive |
| CN(Cc1ccco1)c1nc(-c2ccccc2C(F)(F)F)nc2ccccc12 |  | 2 µM (active) |
| O=C(O)C1CCCCC1C(=O)Nc1ccccc1Cl (stereo unspecified) |  | inactive |
| O=C(Oc1ccccc1)N1CCC2(CC1)CN(c1ccccn1)C2 |  | inactive |
| COc1cc(/C=C\C(=O)N2CCC=CC2=O)cc(OC)c1OC |  | 0.2 µM (active) |
| Clc1cccc(C=NC=Nc2cccc(Cl)c2)c1 |  | 0.631 µM (active) |
| Cc1ccccc1-n1cnc2cc(NCc3cccs3)ccc21 |  | 5.62 µM (active) |
| Cc1ccc(-n2nc3ccc(NC(=O)c4ccc5c(c4)OCO5)cc3n2)cc1 |  | inactive |
| C[C@@](N)(C(=O)O)c1ccc(S(=O)(=O)O)cc1 |  | inactive |
| Cc1ccc(=O)n(-c2ccccc2)c1 |  | 31.6 µM (active) |
| CSc1nsc(SC)c1C(=O)Nc1ccc(C)cc1 |  | 7.08 µM (active) |
| COc1ccc(-n2ccnc2SCC(=O)Nc2ccc(OC)cc2OC)cc1 |  | 6.31 µM (active) |
